Assay results from PubChem BioAssay AID1159580 (chemical genetic matrix, 2015).
Values joined by “and” are separate entries in the source; they are usually repeats but may differ in a detail not shown here. Equal values may be shown once. Among all 5,500 compounds or so, about 2,000 (36%) were called active. Inconclusive results (about 18%) are left out. No stated cut-off is given here; in the data, active means normalized growth mostly below about 0.91 (no sharp cut-off); inconclusive means no clear call, values can overlap the other calls; inactive means mostly above about 0.92. Some of the results follow.

Assay: chemical genetic growth profiling, strain panel (AID 1159580);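 further: tested at 20 µM; growth read once vehicle control cultures reached saturation at 30 °C; 1 = growth at the plate median or of vehicle wells; lower values mean less growth of the strain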
Details: S. cerevisiae deletion strains, growth OD

Measured: normalized growth

CCC(C)C(=O)O[C@H]1[C@H](O)C2C(CN3CC(C)CCC3[C@@]2(C)O)C2C[C@]34O[C@]5(O)C(OC(=O)C(C)(O)CC)CC[C@@]3(C)C5C(OC(C)=O)[C@@H](OC(C)=O)C4[C@@]21O (stereo partly specified)
inactive: locus YAL013W, strain DEP1, hits give low values 1.01 | locus YAL021C, strain ccr4, hits give low values 1.01 | locus YAL026C, strain drs2, hits give low values 1.02 | locus YAL030W, strain snc1, hits give low values 1.01 | locus YBL061C, strain skt5, hits give low values 1.01 | locus YBR009C, strain hhf1, hits give low values 1.02 | locus YBR021W, strain FUR4, hits give low values 1.01 | locus YBR023C, strain chs3, hits give low values 1.03 | locus YBR171W, strain sec66, hits give low values 1.03 | locus YBR229C, strain ROT2, hits give low values 0.999 | locus YBR231C, strain swc5, hits give low values 1.01 | locus YBR279W, strain paf1, hits give low values 1.02 | locus YCL011C, strain gbp2, hits give low values 1.02 | locus YCL016C, strain dcc1, hits give low values 1.03 | locus YCL029C, strain bik1, hits give low values 0.988 | locus YCL069W, strain vba3, hits give low values 1.02 | locus YCR088W, strain abp1, hits give low values 1.02 | locus YDL005C, strain med2, hits give low values 1.03 | locus YDL035C, strain GPR1, hits give low values 1.02 | locus YDL040C, strain nat1, hits give low values 1.02 | locus YDL074C, strain BRE1, hits give low values 1.02 | locus YDL101C, strain DUN1, hits give low values 1.02 | locus YDL134C, strain PPH21, hits give low values 1.01 | locus YDL185W, strain tfp1, hits give low values 0.995 | locus YDL192W, strain arf1, hits give low values 0.99 | locus YDR001C, strain nth1, hits give low values 1.01 | locus YDR069C, strain doa4, hits give low values 1.02 | locus YDR101C, strain arx1, hits give low values 0.991 | locus YDR137W, strain rgp1, hits give low values 1.04 | locus YDR150W, strain NUM1, hits give low values 1.02 | locus YDR159W, strain sac3, hits give low values 1.04 | locus YDR162C, strain NBP2, hits give low values 1.02 | locus YDR195W, strain ref2 1.01 | locus YDR297W, strain sur2, hits give low values 1.01 | locus YDR318W, strain mcm21, hits give low values 0.984 | locus YDR334W, strain swr1, hits give low values 1.02 | locus YDR335W, strain msn5, hits give low values 1.05 | locus YDR388W, hits give low values 0.989 | locus YDR392W, strain spt3, hits give low values 1.04 | locus YDR502C, strain sam2, hits give low values 0.989 | locus YEL003W, strain gim4, hits give low values 1.02 | locus YEL037C, strain rad23, hits give low values 1.03 | locus YEL061C, strain CIN8 (second series), hits give low values 1.02 | locus YEL061C, strain CIN8, hits give low values 1.01 | locus YER015W, strain faa2, hits give low values 1.02 | locus YER016W, strain bim1, hits give low values 1.03 | locus YER110C, hits give low values 0.982 | locus YER111C, strain swi4, hits give low values 1.02 | locus YER155C, strain BEM2 (second series), hits give low values 1.03 | locus YER155C, strain BEM2, hits give low values 1 | locus YER167W, strain BCK2, hits give low values 1.02 | locus YFR010W, strain ubp6, hits give low values 1.01 | locus YGL078C, strain dbp3, hits give low values 0.986 | locus YGL086W, strain mad1, hits give low values 1 | locus YGL167C, strain pmr1, hits give low values 1.01 | locus YGL173C, strain kem1, hits give low values 1.03 | locus YGL227W, strain vid30, hits give low values 1.03 | locus YGL240W, strain doc1, hits give low values 1.01 | locus YGL248W, strain PDE1, hits give low values 1.01 | locus YGL253W, strain hxk2, hits give low values 1.04 | locus YGR078C, strain PAC10, hits give low values 1.02 | locus YGR135W, strain pre9, hits give low values 0.983 | locus YGR229C, strain SMI1, hits give low values 1 | locus YGR252W, strain gcn5, hits give low values 0.965 | locus YHR013C, strain ard1, hits give low values 1.05 | locus YHR027C, strain rpn1, hits give low values 1.03 | locus YHR030C, strain SLT2, hits give low values 1.01 and 1.05 | locus YHR079C, strain IRE1 (second series), hits give low values 0.993 | locus YHR079C, strain IRE1, hits give low values 1.01 | locus YHR094C, strain hxt1, hits give low values 0.99 | locus YHR129C, strain ARP1, hits give low values 1.01 | locus YHR142W, strain chs7, hits give low values 1.04 | locus YHR200W, strain rpn10, hits give low values 1 | locus YIL066C, strain RNR3, hits give low values 1.01 | locus YIL073C, strain SPO22, hits give low values 1.02 | locus YIL125W, strain kgd1, hits give low values 0.995 | locus YIR030C, strain dcg1, hits give low values 0.993 | locus YJL092W, strain hpr5, hits give low values 1.02 | locus YJL095W, strain BCK1 (second series), hits give low values 1.03 | locus YJL095W, strain BCK1, hits give low values 1.01 and 0.996 | locus YJL115W, strain asf1, hits give low values 1.03 | locus YJL129C, strain trk1, hits give low values 1.04 | locus YJL134W, strain LCB3, hits give low values 1.01 | locus YJL154C, strain vps35, hits give low values 1.02 | locus YJL164C, strain tpk1, hits give low values 1.01 | locus YJL166W, strain qcr8, hits give low values 1.01 | locus YJL168C, strain set2, hits give low values 0.996 | locus YJL187C, strain SWE1 (second series), hits give low values 1.01 | locus YJR043C, strain POL32, hits give low values 0.995 | locus YJR066W, strain TOR1, hits give low values 0.976 | locus YJR075W, strain HOC1, hits give low values 1
